From PubChem BioAssay AID2017 (National Center for Advancing Translational Sciences (NCATS), 2009)
Results filed as inconclusive are left out. Activity calls are given as the source filed them. Calls follow the shape of the dose curve; as a rule, active = well fitted curve in the direction sought with a large enough effect; inconclusive = small, poorly fitted or top-dose-only effect, or another doubt; inactive = no such curve, though single readings can be large or run the other way.

Biological target: 4-diphosphocytidyl-2-C-methyl-D-erythritol kinase, chloroplastic (Arabidopsis thaliana) (UniProt O81014)
Assay: Confirmatory Assay for Inhibitors of Human Galactokinase (GALK): CDP-Me assay counterscreen
Conditions: ATP depletion, Kinase-Glo luminescence
Outline: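 CMK (0.25 ug/mL) with 15 uM ATP and 30 uM CDP-ME in 20 mM HEPES pH8.0, 5 mM MgCl2, 40 mM KCl, 1 mM DTT, 0.01% BSA; 1 h room temperature. Residual ATP read by Kinase-Glo Plus luminescence.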

Sequence of 4-diphosphocytidyl-2-C-methyl-D-erythritol kinase, chloroplastic (Arabidopsis thaliana) (O81014 whole entry, looked up): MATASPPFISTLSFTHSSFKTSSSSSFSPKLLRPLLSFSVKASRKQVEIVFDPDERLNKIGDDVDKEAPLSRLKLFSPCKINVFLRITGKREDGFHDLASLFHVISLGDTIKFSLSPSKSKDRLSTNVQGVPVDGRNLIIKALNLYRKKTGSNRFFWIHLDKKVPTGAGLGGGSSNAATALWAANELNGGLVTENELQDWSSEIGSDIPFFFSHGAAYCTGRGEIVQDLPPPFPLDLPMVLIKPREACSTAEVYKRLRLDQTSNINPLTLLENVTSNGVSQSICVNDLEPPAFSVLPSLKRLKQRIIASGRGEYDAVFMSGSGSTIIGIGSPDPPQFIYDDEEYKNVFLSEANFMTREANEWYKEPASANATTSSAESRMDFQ

Question: Which Potency does the source give for COc1cc(/C=C2\C(=N)N3N=C(S(=O)(=O)CC(C)C)SC3=NC2=O)ccc1OC(=O)c1ccco1 here?
Answer: The Potency was 29.8 µM (active).
